This is a sample that favours compounds with a hit; in the whole collection about 1.8% have one here.
PrP UTR inh – inhibition of PrP 5' UTR reporter expression | cell-based PrP 5' UTR mRNA reporter, plate reader | inhibition, % (no concentration beside the values) | hit rate 0.35% among 340,000 | AID 488862; in the data active = inhibition above about 52%
PfHsp40 yeast – rescue of PfHsp40-mediated yeast toxicity | S. cerevisiae expressing PfHsp40, growth rescue, ATP luminescence | hit rate 0.68% among 340,000 | AID 504582 | growth rescue, % at 12.5 µM; in the data active = growth rescue above about 28%, passing the limit was not always enough;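 also: yeast W303a lacking pdr1 and pdr3 grown in galactose medium; growth measured after three days at 30 °C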
PrPC TRFRET – cell surface PrPC inhibition, primary TR-FRET screen; P04156; TR-FRET read-out; inhibition, % at 13.8 µM; hit rate 0.43% among 370,000; AID 720596; in the data active = inhibition above about 24%
SSB-PriA inh – inhibitors of Klebsiella pneumoniae PriA binding to SSB C-terminal tail. AlphaScreen SSBct-PriA binding, biotinylated peptide. inhibition, % at 33 µM. hit rate 0.6% among 430,000. AID 1272365; in the data active = inhibition mostly above about 37%, no sharp cut-off; inactive = mostly below about 20%
MazF activator – activators of E. coli MazEF toxin-antitoxin RNase | hit rate 0.32% among 350,000 | activation, % at 20 µM | AID 504720 | FAM/BHQ RNA-DNA oligo cleavage fluorescence, 5 h | P0AE70; in the data active = activation above about 50%
Target sequence (P0AE70 whole entry, looked up): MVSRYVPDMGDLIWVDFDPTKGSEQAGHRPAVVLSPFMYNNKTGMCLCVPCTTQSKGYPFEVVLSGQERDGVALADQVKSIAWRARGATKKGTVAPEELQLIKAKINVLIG
Of the large screens only hits and unclear results are named; the others gave an inactive call; ! = not active in a repeat.

CCC(=O)NCc1ccc2c(c1)cc(C)n2C	none (no result: PrP UTR inh, PfHsp40 yeast, PrPC TRFRET, MazF activator)
COc1ccc(-c2ccc(/C=C3/C(=N)N4C(C)=CSC4=NC3=O)o2)c([N+](=O)[O-])c1	MazF activator 68
O=C(O)c1cccc2nc3ccccc3nc12	PfHsp40 yeast 48
Cc1cccc(NC(=O)NCCc2ccc3c(c2)CCCN3C)c1	SSB-PriA inh 56 (no result: PrP UTR inh, PfHsp40 yeast, PrPC TRFRET, MazF activator)
CCOc1ccc(NC(=S)N(CCc2ccncc2)C(C)C)cc1	none (no result: PrP UTR inh)
CCCn1nc([N+](=O)[O-])c(C(C#N)c2nc3ccccc3s2)c(Cl)c1=O (stereo not given)	PfHsp40 yeast inconclusive, SSB-PriA inh 55
COc1ccc(-c2cc3ccc(OCC(=O)c4ccccc4)cc3oc2=O)cc1OC	none (no result: PrP UTR inh, PfHsp40 yeast, PrPC TRFRET, MazF activator)
CCCN1CCCc2cc(CCNS(=O)(=O)c3cc(CC)ccc3OC)ccc21	SSB-PriA inh 66 (no result: PrP UTR inh, PfHsp40 yeast, PrPC TRFRET, MazF activator)
COc1cc2c(ccc3c4cc(OC)c(OC)cc4c[n+](C)c23)cc1O	PfHsp40 yeast 127
O=Cc1ccc(Sc2cccc3cccnc23)o1	SSB-PriA inh 104 (no result: PrP UTR inh, PfHsp40 yeast, PrPC TRFRET, MazF activator)
O=[N+]([O-])c1cc(F)c(N2CCCCCC2)cc1N1CCc2ccccc2C1	SSB-PriA inh 55 (no result: PrP UTR inh, PfHsp40 yeast, PrPC TRFRET, MazF activator)
CSC(=NS(=O)(=O)c1ccc(C)cc1)c1ccccc1	none (no result: PrP UTR inh, PfHsp40 yeast, PrPC TRFRET, MazF activator)
Clc1ccc2nc(CSCc3ccccc3)cn2c1	none
COC(=O)c1ccc(CSc2nc(C)cc(C(F)(F)F)n2)cc1	SSB-PriA inh 38 (no result: PrP UTR inh, PfHsp40 yeast, PrPC TRFRET, MazF activator)
Cc1ccc(NC(=O)CSc2ccc(-c3ccccn3)nn2)cc1	PfHsp40 yeast 103
COc1ccc(C2CC(c3ccc(Cl)cc3)Nc3nc(NC(=O)c4ccco4)nn32)cc1 (stereo not given)	MazF activator 160
CC(=O)c1c(NC(=O)c2ccccc2)[nH]c(-c2ccccc2)nc1=S	none
O=[N+]([O-])c1cc(CN2CCN(c3cccc(C(F)(F)F)c3)CC2)c2cccnc2c1O	PfHsp40 yeast 48.1, SSB-PriA inh 89.6
COC(=O)C1=C(C)N(Cc2ccco2)C(=O)/C1=C\c1ccc([N+](=O)[O-])cc1	none
COc1ccc(NC(=O)Nc2nc3c(s2)CCCC3)cc1	PfHsp40 yeast 56
CCC(C)/C=C(C)/C=C/C1=CC2=C(Cl)C(=O)C(C)(OC(C)=O)C(=O)C2=CO1 (stereo not given)	SSB-PriA inh 45 (no result: PrPC TRFRET)
C=CCN=C1CC(C)(C)CC(=O)C1=C(O)CCC(=O)OC	none (no result: PrP UTR inh, PfHsp40 yeast, PrPC TRFRET, MazF activator)
Cc1ccccc1C1C(C#N)=C2N=C(N)c3c(sc4c3CCCCC4)N2C2=C1C(=O)CC(C)(C)C2 (stereo not given)	MazF activator 165
Cc1nnc(NC(=O)CSc2ccc(-c3cccnc3)nn2)s1	none
O=C(O)c1ccc(Cn2cc(/C=C\[N+](=O)[O-])c3ccccc32)o1	none
COc1ccc(C(=O)NC(=S)NNC(=O)c2cnccn2)cc1	none
c1ccc2c(c1)ncn2CCOCCOCCn1cnc2ccccc21	none
CCS(=O)(=O)N1Cc2ccccc2CC1C(=O)NC(C)C12CC3CC(CC(C3)C1)C2 (stereo not given)	PrPC TRFRET 31
N#Cc1nc(-c2cccs2)oc1NCc1ccc2c(c1)OCO2	SSB-PriA inh 48
CCOP(=O)(c1ccccc1)C1(C#N)CCCC1 (stereo not given)	none
CCCCc1ccc(NC2OC(=O)c3ccccc32)cc1 (stereo not given)	none (no result: PrP UTR inh, PfHsp40 yeast, PrPC TRFRET, MazF activator)
O=[N+]([O-])c1ccc(C2CCCCC2=NOCc2ccc(F)cc2)c([N+](=O)[O-])c1 (stereo not given)	SSB-PriA inh 45 (no result: PrP UTR inh, PfHsp40 yeast, PrPC TRFRET, MazF activator)
CCN(CC)c1ccc(Nc2nc(Cl)ncc2Br)cc1	SSB-PriA inh 41 (no result: PrP UTR inh)
CC(=O)c1c[nH]c(C(=O)NC2CCCCCC2)c1	none
CCS(=O)(=O)c1ccc(N=Nc2ccc(O)c3ncccc23)c(OC)c1	PfHsp40 yeast 214
CCCCC1(C)OC(=O)C(=Cc2c[nH]c3ccccc23)C(=O)O1 (stereo not given)	MazF activator 235.0
COc1ccc2cc(C(=O)NN=Cc3sc4ccccc4c3O)ccc2c1	none (no result: PrP UTR inh, PfHsp40 yeast, PrPC TRFRET, MazF activator)
Cc1ccc(C(C)C)c(OCC(=O)N/N=C/C2CCCCC2)c1	none (no result: SSB-PriA inh)
CCN1CCCc2cc(CCNC(=O)c3ccc(Br)o3)ccc21	SSB-PriA inh active! (no result: PrP UTR inh, PfHsp40 yeast, PrPC TRFRET, MazF activator)
Cc1ccc(CSc2nnc(-c3ccncc3)n2CC2CCCO2)cc1 (stereo not given)	PfHsp40 yeast 54
COc1ccc2c(c1)[C@H]1[C@H](CO2)[C@H](c2ccccc2)[C@]2(C)C(=O)Nc3ccc(Cl)cc3C(=O)N12	PfHsp40 yeast 268
CCc1cccc(C)c1NC(=S)NCc1ccc2[nH]c(C)cc2c1	SSB-PriA inh 42
Cc1ccc(-n2[nH]c(C)c(C=Nc3ccc4[nH]c(=O)[nH]c4c3)c2=O)cc1C	MazF activator 63
COc1ccc(/C=C2\CCCC(C(=O)C(F)(F)F)=C2O)cc1	MazF activator 475
O=C(CSc1ncccn1)N1CCC(S(=O)(=O)Cc2ccco2)CC1	none (no result: PrP UTR inh, PfHsp40 yeast, PrPC TRFRET, MazF activator)
COc1cc(C(=O)NC(=S)NNC(=O)c2cnccn2)cc(OC)c1OC	PfHsp40 yeast 132, SSB-PriA inh 82

Screening data (PubChem BioAssay)
